From PubChem
Hits are enriched below; roughly 9.3% of the tested compounds scored in any of these assays.
M1 ag: M1 muscarinic receptor agonism; CHO-M1 cells, Fluo-4 calcium fluorescence, agonist mode; hits give high values; B-score at 10 µM; 3% of 64,000 active; AID 626;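 active = fluorescence rise, raw or as B-score row- and column-corrected plate score, outside the 99.7% band of its plate's samples, either direction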
NADH coupling: inhibitors of enzymes used to reach an NAD/NADH endpoint | coupled PK/LDH NADH assays, four targets | IC50, µM (doses to about 10 µM), for inactives: at the top dose inhibition | 0.02% of 65,000 active | AID 774;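 active = single-dose screening hits from any of four coupled enzyme assays that gave an IC50 when retested across doses; inconclusive = no clear call, values can overlap the other calls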;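 note: the DPM-DC format reads NADH fluorescence rather than 340 nm absorbance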
M1 antagonist: blocks the rat M1 muscarinic receptor response to acetylcholine; P08482; CHO-M1 cells, Fluo-4 calcium, ACh EC80 antagonist mode; hits give low values; B-score at 10 µM; 3.4% of 64,000 active; AID 628;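 active = calcium fluorescence response, raw or row-and-column corrected B-score, differing from the plate sample mean either way at a set confidence level, mostly lower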
Target sequence (P08482 whole entry, looked up): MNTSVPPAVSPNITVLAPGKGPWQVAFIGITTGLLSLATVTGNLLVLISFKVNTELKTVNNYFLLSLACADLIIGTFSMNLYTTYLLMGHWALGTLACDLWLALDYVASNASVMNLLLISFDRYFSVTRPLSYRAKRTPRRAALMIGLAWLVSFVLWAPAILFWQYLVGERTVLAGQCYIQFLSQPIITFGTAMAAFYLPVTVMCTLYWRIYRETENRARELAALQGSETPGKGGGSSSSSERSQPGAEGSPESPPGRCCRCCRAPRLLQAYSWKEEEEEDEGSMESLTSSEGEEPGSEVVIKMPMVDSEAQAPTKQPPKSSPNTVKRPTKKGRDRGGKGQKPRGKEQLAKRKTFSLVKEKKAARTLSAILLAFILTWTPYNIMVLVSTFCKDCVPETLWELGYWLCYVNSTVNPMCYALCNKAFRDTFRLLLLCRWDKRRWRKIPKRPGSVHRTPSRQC
Fluor 339 460: intrinsic fluorescence of library compounds, ex339/em460 – biochemical, MLSMR library, data from DPM-DC assay, artefact control, profiling panel | 5.5% of 65,000 active | compound autofluorescence, ex339/em460 nm, NADH buffer; hits give high values; 1 = no-compound wells, NADH background | fluorescence fold increase at 10 µM | AID 709;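 active = at 10 µM, mean starting fluorescence two-fold or more over control wells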;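 note: signal is the first read of a kinetic run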
Abs 340nm: compounds absorbing at 340 nm; compound absorbance at 340 nm, fold over control; fold change at 10 µM; 65,000 tested, under 10 active;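 active = at 10 µM dose, initial 340 nm absorbance at least 2 fold that of control wells; inactive = change under 2 fold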;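 note: initial absorbance extrapolated from kinetic A340 decline of NADH oxidation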
Htt clearance: mutant huntingtin protein clearance | inhibition, % at 1.5 µM | 0.42% of 47,000 active | AID 853 | HeLa Exon1htt(103Q)mCFP, aggregate imaging; zero = plate's median compound well;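 active = inhibition of aggregate fluorescence above about 70%, also judged a hit by eye on the cell image, limit read from the data, passing the limit was not always enough; inconclusive = no rule stated for this call; inactive = not judged a hit on image review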;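 note: cells exposed to compound for three days before fixation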
Numbers without * were called inactive; ? = inconclusive; / = no result given.

SMILES	M1 ag	NADH coupling	M1 antagonist	Fluor 339 460	Abs 340nm	Htt clearance
Cc1c(OCC(=O)OC(C)(C)C)ccc2c3c(c(=O)oc12)CCC3	-0.31	1%	2.2	1.9	1.1	/
CCOCCOC(=O)C1=C(C)NC2=C(C(=O)CC(c3cccs3)C2)C1c1ccsc1 (configuration not stated)	0.51	2%	0.61	2.1*	1.1	-2
CC(=O)Nc1c(OC(C)=O)ccc2c(C)cc(=O)oc12	-0.74	8%	-0.19	5.1*	0.98	/
CCOC(=O)c1cnn(-c2ccccc2)c1-n1cccc1C(=O)C(=O)Nc1ccccc1	/	/	/	/	/	62
CC(=O)N1CCc2cc(C(=O)CN3CCN(c4ccccc4F)CC3)ccc21	-2.4	2%	-0.3	1.1	1.1	?
COC(=O)c1cc(=O)nc2sc(-c3cccs3)nn12	-0.43	3%	-0.26	2.7*	1.1	43
COc1ccc(-c2cc(C(=O)Nc3cnn(Cc4ccccc4C)c3)no2)cc1OC	-0.12	12%	-0.46	2.4*	1	7
CCc1cc(C(=O)COc2ccccc2F)c(O)cc1O	0.0017	4%	-1.1	0.87	1.1	/
COc1ccc(-n2c(SCC(=O)NCc3ccco3)nc3c([nH]c4ccccc43)c2=O)cc1	/	/	/	/	/	-38
COc1cccc(OC)c1C(=O)n1nc(C)cc1C	0.69	3%	-0.64	1	1	-87
Cc1cc(NCCN2CCOCC2)n2ncc(-c3ccc(Cl)cc3)c2n1	-1.2	10%	0.095	3.3*	1	/
Cc1ccc2cc(-c3noc(C4CCCCC4)n3)c(=O)[nH]c2c1	1.2	0%	-1.2	2.2*	1.1	/
Cn1c(O)c(C=Nc2ccc(Cc3ccncc3)cc2)c(=O)n(C)c1=O	0.51	2%	-0.042	1	1.1	/
Nc1cccc2c1C(=O)N(c1ccccc1)C2=O	70*	2%	-0.37	2.3*	1	/
Cc1cccc(-n2c(N)c(C(=O)NCCN3CCOCC3)c3nc4ccccc4nc32)c1	3.3	5%	-2.6	5.1*	1.1	/
Cc1noc(C)c1Cn1nc(C(=O)O)c2ccccc2c1=O	-0.71	6%	-0.061	1.1	0.99	/
COc1ccc(Br)cc1C(=O)Nc1cccc(NC(=O)c2ccco2)c1	0.93	2%	-0.16	1.1	1	-47
CC(=O)Nc1ccccc1NC(=O)C(F)(F)F	-0.45	5%	1.8*	1	1	21
O=C(C1=COCCO1)N1CCN(C(c2ccccc2)c2ccccc2)CC1	0.98	3%	0.081	1.1	1	-13
Cc1ccc2nc(NC3=NCN(Cc4ccccc4)CN3)nc(C)c2c1	0.14	4%	-0.94	1.1	1	/
Cc1ccc(-c2nc3ncccn3c2NC(=O)C2CC2)cc1	1.1	3%	0.36	5*	1.1	/
c1coc(C2Nc3ccccc3-c3nc4ccccc4n32)c1 (configuration not stated)	-0.34	6%	-0.91	2.3*	1.1	/
CCOC(=O)COc1ccc(S(=O)(=O)NCC2CCCO2)cc1 (configuration not stated)	/	/	/	/	/	-75
Cc1cccc(-c2nc(C#N)c(N3CCCCCC3)o2)c1	0.13	7%	0.38	3.8*	1.1	-44
S=C1NCCOCCOCCOCCOCCNC(=S)NCCOCCOCCOCCOCCN1	/	/	/	/	/	78*
SMILES	M1 ag	NADH coupling	M1 antagonist	Fluor 339 460	Abs 340nm	Htt clearance
Cc1cc(C)c(NC(=O)c2ccc(S(=O)(=O)N3CCOCC3)cc2)c(C)c1	-0.79	5%	-0.056	1.1	1	/
CCOC(=O)C(CO)(NC(C)=O)C(=O)OCC	-0.33	4%	1.3*	1.1	1	-13
COc1cc(-c2nnc(-c3ccc(S(=O)(=O)c4ccccc4)cc3)o2)cc(OC)c1OC	-0.029	11%	0.13	3.7*	1	-14
O=C1CC(O)(C(F)(F)F)Oc2c1ccc1ccccc21 (configuration not stated)	8.4	5%	-1.2	1.6	1.1	/
CCOc1ccc2[nH]c(=O)c(CN(CCO)C(=O)c3ccccc3F)cc2c1	0.13	6%	0.016	3*	1.1	-7
O=C(c1nc2nc(-c3ccc(Cl)cc3)cc(C(F)(F)F)n2n1)N1CCOCC1	1.3	10%	0.51	3.2*	1.1	-81
O=C(CN(c1ccc(F)cc1)S(=O)(=O)c1ccc2c(c1)OCCO2)NCc1ccccn1	0.41	5%	-0.81	1.1	1	/
COc1ccc(-c2ccc(-c3noc(-c4cccc(OC)c4)n3)c(OC)n2)cc1	-0.21	9%	0.5	3.8*	1.1	/
CCCc1nc(SCC(=O)Nc2cc(C)on2)c2c(=O)n(C)c(=O)n(C)c2n1	0.23	7%	0.14	1.1	0.99	19
CCOc1cc2[nH]c(=O)n(CCCCC(=O)NC3CCCCC3)c(=O)c2cc1OCC	0.38	5%	1.2	2.5*	1.1	/
COc1ccc2[nH]c(=O)c(CN(C(=O)C3CCCO3)c3ccc(C)cc3)cc2c1 (configuration not stated)	-0.6	17%	-0.09	2.9*	1.1	31
COc1ccc(-c2cc(C(F)(F)F)nc(N3CCN(C)CC3)n2)cc1	/	3%	/	1.3	1.1	/
Cc1c(O)ccc2c3c(c(=O)oc12)CCC(C)C3 (configuration not stated)	0.6	7%	-1.1	3.7*	1.1	2
C=CCn1c(=N)c(C(=O)NCCCOC)cc2c(=O)n3cc(C)ccc3nc21	-1.1	5%	-1.3	3.8*	1	/
Cc1c(OCC(=O)OC(C)C)ccc2c3c(c(=O)oc12)CCC3	-0.085	6%	1.2	1.8	1.1	/
Cc1cccc2sc(NC(=O)C3c4ccccc4Oc4ccccc43)nc12	/	/	/	/	/	3
Cc1cccc(NS(=O)(=O)c2ccc(C3CCCCC3)cc2)n1	/	/	/	/	/	47
Cc1ccc2nc(NC(=O)c3ccc(Cn4cc(Cl)cn4)o3)sc2c1	1.5	0%	1.1	2.2*	1.1	/
CCOC(=O)c1[nH]c2cc3c(cc2c1NC(=O)CN1CCCCC1C)OCO3 (configuration not stated)	0.73	6%	0.38	2.3*	1.1	-26
CCOc1ccc(N(Cc2cc3cc(OC)ccc3[nH]c2=O)S(C)(=O)=O)cc1	/	12%	/	2.8*	1	-21
Cc1ccc(N2CCN(c3cc(C)nc4c5c(C)cc(C)nc5nn34)CC2)cc1	0.25	10%	0.45	1.1	0.97	/
CCOC(=O)Nc1ccc2c(C)cc(=O)oc2c1	-0.29	9%	0.15	3.7*	1.2	0
CC(C)NC(=O)CSc1nnc(-c2ccc(S(=O)(=O)N3CCCC3)cc2)n1CC1CCCO1 (configuration not stated)	0.19	19%	-0.72	1.1	0.98	9
Cc1cc(C)n2nc3nc(N4CCCCC4)nc(-c4ccco4)c3c2n1	-0.5	10%	-0.77	2.1*	1	/
O=C(Nc1ncc(Cc2ccccc2)s1)C1COc2ccccc2O1 (configuration not stated)	/	/	/	/	/	-13
